For 62 compounds, Potency results are on record in PubChem BioAssay AID504333 (National Center for Advancing Translational Sciences (NCATS), 2011).

Screen size: about 360,000 compounds; about 16,000 (4.4%) were called active. Entries that show only a call come without a potency. About 9% were inconclusive and are not listed. The call rests on the fitted dose curve; in most records, active means well fitted inhibition curve with a large enough effect; inconclusive means small, poorly fitted or top-dose-only effect; inactive means no such curve, though single readings can be large or run the other way. This excerpt belongs to a sample that is enriched for actives.
Potency means the concentration at half of the fitted maximal effect.

Sequence of Bromodomain adjacent to zinc finger domain protein 2B (Homo sapiens) (Q9UIF8 whole entry, looked up, the tested form may be a part): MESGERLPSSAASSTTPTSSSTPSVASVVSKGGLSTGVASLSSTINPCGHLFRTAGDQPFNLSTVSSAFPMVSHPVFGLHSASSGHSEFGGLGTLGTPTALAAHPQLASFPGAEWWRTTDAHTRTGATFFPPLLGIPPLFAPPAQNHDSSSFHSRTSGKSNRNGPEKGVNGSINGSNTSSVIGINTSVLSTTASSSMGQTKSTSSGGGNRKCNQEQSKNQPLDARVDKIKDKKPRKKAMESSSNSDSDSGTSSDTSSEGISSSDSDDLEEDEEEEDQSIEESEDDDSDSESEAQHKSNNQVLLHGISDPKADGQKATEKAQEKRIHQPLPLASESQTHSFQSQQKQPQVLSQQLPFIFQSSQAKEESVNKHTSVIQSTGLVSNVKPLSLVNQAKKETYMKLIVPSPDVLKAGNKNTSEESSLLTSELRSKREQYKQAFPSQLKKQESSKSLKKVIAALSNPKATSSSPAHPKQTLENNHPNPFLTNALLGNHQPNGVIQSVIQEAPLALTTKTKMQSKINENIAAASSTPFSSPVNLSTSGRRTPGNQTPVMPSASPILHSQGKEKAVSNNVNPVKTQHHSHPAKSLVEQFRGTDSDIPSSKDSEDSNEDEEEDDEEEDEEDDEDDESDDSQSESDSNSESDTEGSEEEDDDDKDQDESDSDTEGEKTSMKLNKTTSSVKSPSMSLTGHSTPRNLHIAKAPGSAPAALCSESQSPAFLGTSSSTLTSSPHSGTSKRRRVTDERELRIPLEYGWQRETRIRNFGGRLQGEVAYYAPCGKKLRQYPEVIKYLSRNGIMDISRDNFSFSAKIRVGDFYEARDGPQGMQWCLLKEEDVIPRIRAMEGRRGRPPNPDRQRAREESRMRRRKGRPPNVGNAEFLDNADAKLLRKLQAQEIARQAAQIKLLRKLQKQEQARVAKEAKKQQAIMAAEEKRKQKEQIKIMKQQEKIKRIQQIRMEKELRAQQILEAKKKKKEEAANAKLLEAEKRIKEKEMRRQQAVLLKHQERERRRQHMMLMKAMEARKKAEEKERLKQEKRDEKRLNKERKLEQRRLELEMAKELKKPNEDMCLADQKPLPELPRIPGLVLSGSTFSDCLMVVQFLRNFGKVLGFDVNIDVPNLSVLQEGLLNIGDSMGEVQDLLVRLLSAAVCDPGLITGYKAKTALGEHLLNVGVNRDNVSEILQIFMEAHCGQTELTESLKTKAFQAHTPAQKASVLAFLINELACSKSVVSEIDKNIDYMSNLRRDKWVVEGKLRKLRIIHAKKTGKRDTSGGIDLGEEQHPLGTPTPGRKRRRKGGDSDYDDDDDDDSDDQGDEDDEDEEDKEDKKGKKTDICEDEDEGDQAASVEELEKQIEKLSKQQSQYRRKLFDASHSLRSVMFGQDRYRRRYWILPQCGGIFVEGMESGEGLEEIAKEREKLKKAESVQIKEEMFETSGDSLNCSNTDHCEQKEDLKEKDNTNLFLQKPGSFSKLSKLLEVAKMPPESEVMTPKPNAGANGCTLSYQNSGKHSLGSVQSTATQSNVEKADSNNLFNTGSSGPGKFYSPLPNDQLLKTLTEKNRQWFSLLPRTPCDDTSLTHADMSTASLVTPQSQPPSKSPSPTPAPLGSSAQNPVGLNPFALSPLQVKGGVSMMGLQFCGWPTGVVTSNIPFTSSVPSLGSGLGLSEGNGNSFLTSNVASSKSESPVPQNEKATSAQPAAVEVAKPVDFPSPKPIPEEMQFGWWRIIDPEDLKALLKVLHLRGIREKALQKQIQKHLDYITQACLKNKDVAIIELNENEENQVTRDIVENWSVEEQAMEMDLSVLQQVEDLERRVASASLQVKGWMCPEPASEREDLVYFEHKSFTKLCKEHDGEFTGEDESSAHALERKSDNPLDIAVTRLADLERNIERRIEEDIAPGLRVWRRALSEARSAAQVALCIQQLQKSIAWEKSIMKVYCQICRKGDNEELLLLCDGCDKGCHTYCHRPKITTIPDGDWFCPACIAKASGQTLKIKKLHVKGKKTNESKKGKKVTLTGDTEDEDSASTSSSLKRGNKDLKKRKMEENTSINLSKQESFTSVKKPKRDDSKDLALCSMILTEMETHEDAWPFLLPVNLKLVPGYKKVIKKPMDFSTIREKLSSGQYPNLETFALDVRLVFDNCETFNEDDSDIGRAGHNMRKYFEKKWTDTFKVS

This assay concerns the target Bromodomain adjacent to zinc finger domain protein 2B (Homo sapiens) (UniProt Q9UIF8). Briefly: qHTS Assay for Inhibitors of BAZ2B. Further: nearly all actives have a fitted effect of over 60% in size. Particulars: AlphaScreen BAZ2B-H3K14Ac peptide displacement; series mostly up to 114 µM. In short, it runs like this: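 Complex of BAZ2B and biotin-H3K14Ac (50 nM apiece) forms over 30 min at RT, then faces library compounds up to 110 uM for another 30 min; AlphaScreen beads added, 20 min dark incubation, luminescence read.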
As to `C=CCOC(=O)C1=C[C@@H](c2ccccc2)C[C@@H](OCc2ccc(CO)cc2)O1`, the Potency entry is “inactive”. The result for `COc1cc(C(=O)N[C@@H](C)C(=O)NCc2ccco2)cc(OC)c1OC` reads “inactive”. Take `CCc1cnc2c(c1SCC(=O)c1ccccc1)c(=O)n(C)c(=O)n2C`: the Potency result was “inactive”. As to `CCOC(=O)c1cc(-c2ccc(OC)c(S(=O)(=O)Nc3ccc(OC)cc3OC)c2)on1`, the Potency entry is “inactive”. Regarding `CCN(C(=O)Cc1nc(N)n[nH]1)C1(C(=O)Nc2ccccc2)CCCCC1`, the Potency was 20 µM (active). On to `O=C(CSc1nc(=O)[nH]c2c1CCCC2)Nc1cc(C(F)(F)F)ccc1Cl`, for which the Potency entry is “inactive”.

As to `CCOc1ccccc1/C=c1\sc2nc(-c3ccco3)nn2c1=O`, the Potency was 50.1 µM (active). Then `Cc1n[nH]c(=O)n1-c1ccc(Oc2ccccc2)cc1`, with “inactive”; and `CCOC(=O)c1oc2ccc(S(=O)(=O)n3nc(-c4ccccc4OC)cc3N)cc2c1C`, with “inactive”.

In the case of `COc1cc(N2CCCC2)c(OC)cc1/C=C(/C#N)c1cccc(Br)c1`, the Potency was 10 µM (active).

As to `COc1ccc(Cl)cc1NC(=O)CCS(=O)(=O)c1cc2c(cc1C)NC(=O)CO2`, the Potency entry is “inactive”. For `COCCNc1ncnc2c1c(-c1ccccc1)cn2-c1ccc(C)c(Cl)c1`, the Potency entry is “inactive”. The result for `Cc1ccc(Cl)cc1N1CCN(C(=O)c2cnc3c(-c4ccc(F)cc4)c(C)nn3c2C)CC1` reads “inactive”; that for `N#Cc1ccccc1CN1C(=O)S/C(=C/c2cccn2-c2cccc(C(=O)O)c2)C1=O`, 25.1 µM (active).

`COc1ccc(NC(=O)CSc2nc(C)cs2)cc1`: the Potency result is “inactive”. Then `O=S(=O)(c1ccccc1)c1nc(-c2ccccc2)oc1NCCCN1CCOCC1`, with “inactive”; and `CC1CCCCC1NC(=O)CSc1nnc(-c2ccncc2)n1CCCN(C)C` (configuration not stated), with 44.7 µM (active); and `COc1ccc(C2C(C#N)=C(N)N(c3ncn[nH]3)C3=C2C(=O)CCC3)cc1` (configuration not stated), with 79.4 µM (active).

In the case of `CCOc1ccc(N2CC(C)Cn3c2nc2c3c(=O)n(Cc3c(F)cccc3Cl)c(=O)n2C)cc1` (configuration not stated), the Potency result was “inactive”.

Regarding `COc1cc(/C=C/C(=O)N2CCc3ccccc3C2)cc(OC)c1OC`, the Potency result is “inactive”. The result for `CCCCCC(=O)Nc1ccc(S(=O)(=O)Nc2ccc(Cl)nn2)cc1` reads “inactive”; that for `Cc1cccc(C)c1OCC(=O)NC(Cc1c[nH]c2ccccc12)C(=O)O` (configuration not stated), “inactive”. The result for `COc1ccc(CNC(=O)Cc2coc3ccc(C(C)C)cc23)cc1` reads “inactive”. Take `COc1ccc(-c2onc(C)c2C)cc1S(=O)(=O)NCC1CCN(Cc2cccc(F)c2)CC1`: the Potency entry was “inactive”. Then `CCC(=O)Nc1sc(C(=O)Nc2ccccc2)c(C)c1C(=O)OC`, with “inactive”; and `Clc1cccc(-c2nc3nc4ccccc4nc3n2Cc2ccco2)c1`, with “inactive”. As for `C/C(=N\NC(=O)Cc1ccc(Br)cc1)c1cccnc1`, the Potency entry is “inactive”. `COc1ccc2c(c1OC)C(=O)N(c1ccc(O)cc1)C2`: the Potency entry is “inactive”. `Cc1ccc(-c2nnc(Nc3ccc(OCC(N)=O)cc3)c3ccccc23)cc1S(=O)(=O)NCC1CCCO1` (configuration not stated): the Potency entry is “inactive”.

In the case of `CSCCC(NC(=O)c1ccco1)C(=O)Nc1cc(C)ccn1` (configuration not stated), the Potency entry is “inactive”. Take `Cc1ccc(S(=O)(=O)NCc2nc3nc(C)cc(C)n3n2)cc1`: the Potency result was “inactive”. Then `Cc1ccc(NC2=C(c3ccc(C(F)(F)F)cc3)C(=O)c3ccccc32)cc1F`, with “inactive”.

Turning to `O=C(OCc1cc(=O)n2nc(C3CC3)sc2n1)c1ccccc1Cl`, the Potency entry is “inactive”. Take `CC(C)(C)C1CCc2c(sc(NC(=O)c3ccccc3F)c2C(=O)N2CCCCC2)C1` (configuration not stated): the Potency result is “inactive”. For the compound `Cc1cc(=O)c2cc(C(=O)Nc3cccc(C)c3C)ccc2[nH]1`, the Potency result was “inactive”.

Regarding `O=C(CNC(=O)c1ccc(F)cc1)c1ccccc1`, the Potency entry is “inactive”.

On to `O=C(N/N=C/c1ccc(Br)o1)c1cncc(Br)c1`, for which the Potency result was “inactive”. Then `CCCCN1C(=O)C(C)=C(C)C1OCCc1ccc(OC)c(OC)c1` (configuration not stated), with “inactive”; and `Cc1cc(C)c2sc(NC(=O)c3ccc(S(=O)(=O)N4CCCC4)cc3)nc2c1`, with “inactive”. In the case of `CC1=CC(C)(C)Nc2ccc(OC(=O)CN3C(=O)C4CCCCC4C3=O)cc21` (configuration not stated), the Potency was 56.2 µM (active). Then `Cc1ccc(C(=O)Nc2ccc3c(c2)OCO3)cc1S(=O)(=O)N1CCCCC1`, with “inactive”; and `COc1ccc(OCC(=O)Nc2ccc(N3CCC(C)CC3)cc2)cc1`, with “inactive”; and `CN(c1ccccc1)c1ccc(/C=c2\s/c(=C(/C#N)C(=O)C(C)(C)C)n(Cc3ccco3)c2=O)cc1`, with “inactive”. The result for `CC1CCC(NC(=O)CNC(=O)c2ccc3ccccc3c2)CC1` (configuration not stated) reads “inactive”; that for `S=c1[nH]nc(-c2cccs2)n1/N=C/c1cccs1`, “inactive”.

For the compound `COc1cccc(NC(=O)c2ccc3c(SCC(=O)O)c4c(nc3c2)CCCC4)c1`, the Potency result was “inactive”. Then `CCCOc1ccc2c3c(c(=O)oc2c1OCCC)CCC3`, with “inactive”; and `COc1ccccc1N1CCN(C2C(=O)c3ccccc3N2C(C)=O)CC1` (configuration not stated), with “inactive”.

In the case of `COc1cccc(C(=O)NCc2ccc3c(c2)CCN3C(=O)c2ccncc2)c1`, the Potency result is “inactive”.

In the case of `Cn1c(SCc2ccc(F)cc2)nnc1-c1ccncc1`, the Potency entry was “inactive”.

Turning to `O=C(Cc1ccc([N+](=O)[O-])cc1)N/N=C/c1ccco1`, the Potency entry was “inactive”.

Regarding `CCCC1CCC(=NNC(=S)NCCc2ccccc2)CC1` (configuration not stated), the Potency was 10 µM (active). As for `CC1CCCC(C)N1C(=O)CN1CCN(c2nc(-c3ccc(F)cc3)cs2)CC1` (configuration not stated), the Potency is 70.8 µM (active).

On to `Cc1ccc(S(=O)(=O)Nc2nc3ccccc3nc2N2CCc3ccccc3C2)cc1`, for which the Potency result was “inactive”. For `Cc1ccc(CCCOC(=O)C[N+]2(C)CCCCC2)cc1`, the Potency result is “inactive”. Then `Cc1nc2nc(NCc3cccc(Br)c3)[nH]n2c(=O)c1Cc1ccccc1`, with “inactive”. The result for `Cc1cc(/C=N/n2cnnc2)c(C)n1-c1cccc(C(=O)O)c1` reads 35.5 µM (active). Then `O=C(NCc1ccccc1)C(=O)NCC(c1ccco1)S(=O)(=O)c1ccc(Cl)cc1` (configuration not stated), with “inactive”; and `O=C(Nc1ccc(S(=O)(=O)N2CCC(c3nc4ccccc4s3)CC2)cc1)c1ccccc1F`, with “inactive”; and `COc1cccc(OC)c1C(=O)NC(=S)NCc1ccco1`, with 79.4 µM (active). As for `Cc1ccc(C)c(N2CCN(C(=O)C3CCC(CNS(=O)(=O)c4cccs4)CC3)CC2)c1` (configuration not stated), the Potency result was “inactive”. The result for `O=C(COc1ccc(Cl)cc1)N(Cc1ccco1)Cc1ccco1` reads “inactive”.
